TLR9-MyD88 inh – blocks human TLR9 binding to MyD88 | Q9NR96+Q99836 | CHO BLA complementation TLR9-MyD88, CCF4 FRET ratio | inhibition, % at 4.98 µM | hit rate 0.21% among 340,000 | AID 504734;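 active = inhibition above the mean over all tested compounds plus 3 SD, cut at about 21% in these data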;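 note: 0% = DMSO only wells and 100% = clavulanate BLA inhibitor control wells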
NOD2-RIPK2 inh – inhibitors of human NOD2-RIPK2 interaction; inhibition, % at 4.98 µM; AID 624267; hit rate 0.38% among 360,000; CHO BLA complementation NOD2-RIPK2, CCF4 ratio; O43353; in the data active = inhibition above about 21%;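 note: 0% = vehicle only and 100% = reference blocker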
Target sequence (O43353 whole entry, looked up): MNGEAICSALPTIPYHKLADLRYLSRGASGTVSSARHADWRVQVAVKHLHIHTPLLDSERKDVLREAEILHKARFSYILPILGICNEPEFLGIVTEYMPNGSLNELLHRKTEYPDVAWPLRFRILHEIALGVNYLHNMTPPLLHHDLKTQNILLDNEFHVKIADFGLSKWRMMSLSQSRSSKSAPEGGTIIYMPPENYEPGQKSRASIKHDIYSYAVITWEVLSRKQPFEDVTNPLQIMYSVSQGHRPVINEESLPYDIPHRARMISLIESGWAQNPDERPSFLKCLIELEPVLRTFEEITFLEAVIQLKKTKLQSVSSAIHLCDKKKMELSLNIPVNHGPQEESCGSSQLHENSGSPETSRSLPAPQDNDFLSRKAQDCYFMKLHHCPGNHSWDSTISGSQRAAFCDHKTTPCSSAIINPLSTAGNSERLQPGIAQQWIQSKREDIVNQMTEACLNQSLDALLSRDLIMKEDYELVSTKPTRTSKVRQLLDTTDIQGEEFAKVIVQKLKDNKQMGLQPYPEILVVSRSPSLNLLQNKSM
TLR4-MyD88 BLA – blocks binding of human TLR4 to MyD88; inhibition, % at 8.4 µM; HeLa CL3-4 TLR4/MyD88 BLA complementation, FRET ratio; AID 861; hit rate 0.18% among 200,000; O00206+Q99836; in the data active = inhibition above about 25%;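 note: 0% = vehicle and 100% = reference inhibitor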
m5-HT2A agonist – activates the mouse 5-HT2A serotonin receptor | P35363 | CHO-K1 mHTR2A beta-arrestin complementation, luminescence; percent of 30 µM serotonin response | activation, % at 7.6 µM | hit rate 0.66% among 360,000 | AID 624169;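 active = activation above a run cutoff, the mean activation of all tested compounds plus 3 SD, cut at about 14% in these data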;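 note: 0% = plate median of compound wells and 100% = 30 µM serotonin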
LANA-H2B inh – blocks KSHV LANA binding to histone H2A/H2B; inhibition, % (no concentration beside the values); hit rate 0.6% among 320,000; Q9QR71; cell-free LANA-H2A/H2B peptide, fluorescence polarization; AID 2629; in the data active = inhibition mostly above about 10%, no sharp cut-off; inactive = mostly below about 6.7%
Rtt109 HAT inh – inhibitors of Candida albicans Rtt109/Vps75 histone acetyltransferase; Q5AAJ8; purified Rtt109/Vps75, ThioGlo CoA-SH fluorescence, 4 h; inhibition, % at 34.9 µM; hit rate 0.16% among 330,000;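 active = inhibition of at least 50% in every replicate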
NOD2-RIPK2 conf – NOD2-RIPK2 interaction inhibition confirmed; AID 624370; inhibition, % at 4.98 µM; hit rate 70% among 1,200; CHO cells, NOD2-RIPK2 BLA complementation, CCF4 FRET; shares compounds with NOD2-RIPK2 inh;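 active = mean inhibition across replicates above a set limit taken from the earlier primary screen, cut at about 21% in these data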;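 note: 0% = DMSO-only wells and the high end = clavulanate BLA-blocked wells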
NOD2 BLA counter – counter-screen for NOD2-RIPK2 interaction inhibitors: BLA reporter; hit rate 57% among 1,200; shares compounds with NOD2-RIPK2 inh; CHO BLA reporter, CCF4 FRET ratio, counterscreen; inhibition, % at 4.98 µM;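 active = mean inhibition above the low-control mean inhibition plus three low-control SD, cut at about 11% in these data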;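 note: 0% = DMSO only wells and 100% = clavulanate high control wells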
An asterisk follows results filed as active. Shown are actives, neighbours in structure and some others; about 1.8% of the full set was active somewhere.

CC1(C(=O)NS(=O)(=O)c2ccc(F)cc2F)CCN1C(=O)Cc1ccc(Cl)cc1Cl (stereo unspecified) was read as NOD2-RIPK2 inh -8.4 and m5-HT2A agonist 7.0.
`O=C(Nc1ccc(S(=O)(=O)N2CCCCCC2)cc1)c1[nH]ncc1[N+](=O)[O-]` gave TLR9-MyD88 inh 26.2*, NOD2-RIPK2 inh 29.1*, m5-HT2A agonist -0.7, LANA-H2B inh 1.9, Rtt109 HAT inh -12.0, NOD2-RIPK2 conf 14.2 and NOD2 BLA counter 9.9.
CCOC(=O)N1CCC(NC(=O)c2ccc3c(c2)N=C(C)c2c(C)ccc(C)c2S3)CC1 was read as TLR9-MyD88 inh 14.2, NOD2-RIPK2 inh 24.4*, m5-HT2A agonist -10.3, LANA-H2B inh -1.2, Rtt109 HAT inh -2.1, NOD2-RIPK2 conf 16.4 and NOD2 BLA counter -0.8.
For COc1ccccc1/C=C1\SC(=S)N(CCC(=O)Nc2cc(C)on2)C1=O the results were TLR9-MyD88 inh -3.9, NOD2-RIPK2 inh -4.6, m5-HT2A agonist -1.1, LANA-H2B inh -3.3 and Rtt109 HAT inh -6.3.
CC(C)(C)NC(=O)C(c1ccc(-c2ccccc2)cc1)n1c(=O)c(-c2cc3ccccc3[nH]2)nc2ccccc21 (stereo unspecified) was read as NOD2-RIPK2 inh 40.1*, m5-HT2A agonist 0.5, NOD2-RIPK2 conf 34.2* and NOD2 BLA counter 63.1*.
`CN1CCN(Cc2c(O)c(Cl)cc3c(-c4ccccc4)cc(=O)oc23)CC1` gave TLR9-MyD88 inh 5.5, NOD2-RIPK2 inh 21.2*, TLR4-MyD88 BLA 4.9, m5-HT2A agonist 6.9, LANA-H2B inh 0.1, Rtt109 HAT inh -41.3, NOD2-RIPK2 conf 21.4* and NOD2 BLA counter 24.1*.
`OC[C@@H]1[C@@H](c2ccc(Cl)cc2)C(c2ccccc2)=NN1c1ccccc1` gave TLR9-MyD88 inh -6.8, NOD2-RIPK2 inh 8.4, m5-HT2A agonist 7.0 and Rtt109 HAT inh 3.3.
For COc1ccc(C(O)C(CN2CCOCC2)c2ccccc2)cc1F (stereo unspecified) the results were TLR9-MyD88 inh 9.1, NOD2-RIPK2 inh 1.8, TLR4-MyD88 BLA 0.1, m5-HT2A agonist 8.1, LANA-H2B inh 4.9 and Rtt109 HAT inh 9.1.
`CC1=CC(=O)C=C(C)C1=NOS(=O)(=O)c1ccccc1` gave TLR9-MyD88 inh -0.6, NOD2-RIPK2 inh 26.5*, TLR4-MyD88 BLA 2.2, m5-HT2A agonist -9.8, Rtt109 HAT inh 7.8, NOD2-RIPK2 conf 31.0* and NOD2 BLA counter -4.1.
Screening NC(=S)N/N=C1/CCSc2ccc3ccccc3c21 returned TLR9-MyD88 inh 3.4, NOD2-RIPK2 inh 23.5*, TLR4-MyD88 BLA 0.2, m5-HT2A agonist -1.7, LANA-H2B inh -4.9, Rtt109 HAT inh 5.5, NOD2-RIPK2 conf 0.6 and NOD2 BLA counter -2.2.
Screening CC(=O)c1cccc(NC(=O)N2C3CCC2CC(O)(c2cccnc2)C3)c1 (stereo unspecified) returned TLR9-MyD88 inh -3.1, NOD2-RIPK2 inh -2.8, TLR4-MyD88 BLA -0.4, m5-HT2A agonist -0.2, LANA-H2B inh -3.1 and Rtt109 HAT inh -6.8.
`O=C(CSc1ccccn1)Nc1nonc1[N+](=O)[O-]` gave TLR9-MyD88 inh 15.0, NOD2-RIPK2 inh 31.4*, m5-HT2A agonist -2.2, Rtt109 HAT inh 5.2, NOD2-RIPK2 conf 13.3 and NOD2 BLA counter 4.9.
For COc1ccc(/C=C2\CCC(C3CCCC3)C2=O)c(OC)c1 (stereo unspecified) the results were TLR9-MyD88 inh -5.2, NOD2-RIPK2 inh -2.9, m5-HT2A agonist 3.1, LANA-H2B inh 3.4 and Rtt109 HAT inh -6.6.
For CCCNC(=O)CCCN1C(=O)c2ccccc2Sc2ncccc21 the results were TLR9-MyD88 inh -10.9, NOD2-RIPK2 inh -0.5, m5-HT2A agonist -2.0, LANA-H2B inh 0.8 and Rtt109 HAT inh 3.6.
`COc1ccc(N(CC(=O)N/N=C/c2ccc(OC)cc2OC)S(=O)(=O)c2ccccc2)cc1` gave TLR9-MyD88 inh 2.8, NOD2-RIPK2 inh -5.4, m5-HT2A agonist -1.5, LANA-H2B inh 3.6 and Rtt109 HAT inh -0.5.
